Screening results: PubChem BioAssay, National Center for Advancing Translational Sciences (NCATS)
Shown are actives, neighbours in structure and some others; about 12% of the full set was active somewhere.
JMJD2A Tudor: inhibitors of human JMJD2A Tudor domain; O75164; AlphaScreen JMJD2A-Tudor / H3K4me3 peptide binding; Potency, µM (series often up to 114 µM), for the others: at the top dose activity change, negative = inhibition, usual class: inhibitors; 390,000 compounds, 4.4% hits; also: % is scaled to controls: 0 for no effect and ±100 for the full control effect; nearly all actives have a fitted effect of over 50% in size
PLK1 PBD inh: PLK1 (human) polo-box domain binding inhibition. P53350. Plk1 PBD binding of FITC phosphopeptide, fluorescence polarization. Potency, µM, without a hit: max response, negative = inhibition, hits mostly inhibitors. 360,000 compounds, 2.8% hits. AID 720504; also: series mostly up to about 57 µM; % is scaled to controls: 0 for no effect and ±100 for the full control effect; nearly all actives have a fitted effect of over 65% in size
Target sequence (P53350 whole entry, looked up, the tested form may be a part): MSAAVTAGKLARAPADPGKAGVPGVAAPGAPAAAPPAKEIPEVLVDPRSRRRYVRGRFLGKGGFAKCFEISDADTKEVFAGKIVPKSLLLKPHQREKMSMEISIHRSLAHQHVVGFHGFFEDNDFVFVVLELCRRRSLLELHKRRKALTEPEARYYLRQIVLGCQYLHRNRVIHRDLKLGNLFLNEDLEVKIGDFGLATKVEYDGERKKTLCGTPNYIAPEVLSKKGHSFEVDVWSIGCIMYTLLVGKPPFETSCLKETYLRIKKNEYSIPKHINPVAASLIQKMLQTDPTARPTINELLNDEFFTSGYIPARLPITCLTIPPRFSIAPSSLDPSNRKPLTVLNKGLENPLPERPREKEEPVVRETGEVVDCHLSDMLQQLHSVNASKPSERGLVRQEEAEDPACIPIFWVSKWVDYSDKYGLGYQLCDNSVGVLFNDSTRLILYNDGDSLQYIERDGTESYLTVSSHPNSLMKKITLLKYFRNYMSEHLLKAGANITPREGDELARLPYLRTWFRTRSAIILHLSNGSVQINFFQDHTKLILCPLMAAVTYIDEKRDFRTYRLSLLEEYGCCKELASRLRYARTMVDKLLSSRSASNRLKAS
G9a inh: inhibitors of human histone lysine methyltransferase G9a; G9a H3K9 monomethylation, AlphaScreen, 2 h; Q96KQ7; 350,000 compounds, 8.8% hits; Potency, µM (highest dose often 102 µM), without a hit: at the top dose activity, negative = inhibition, actives largely listed as inhibitors; also: % is scaled to controls: 0 for no effect and ±100 for the full control effect; nearly all actives have a fitted effect of over 75% in size
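Signal arises when biotinylated H3K9 peptide, once monomethylated, bridges streptavidin donor and antibody-captured acceptor beads. Enzyme at 20 nM was preincubated 15 min with test compounds; peptide 500 nM and SAM 20 uM then reacted for 2 h.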
HP1b binding inh: HP1-beta chromodomain-methylated histone interaction inhibition. Potency, µM (series often up to 114 µM), for inactives: top-dose activity change, negative = inhibition, hits mostly inhibitors. 390,000 compounds, 0.56% hits. AlphaScreen HP1-beta / biotin-H3K9me3 peptide binding; also: nearly all actives have a fitted effect of over 70% in size
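HP1-beta protein (50 nM final) preincubated 30 min at room temperature with biotinylated H3(1-18)K9me3 peptide (50 nM) in PBS pH 7.4, 0.01% Tween-20, then compound added for 30 min. AlphaScreen streptavidin donor/nickel chelate acceptor beads (10 ug/mL final), 30 min dark, luminescence read.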
Sfp PPTase inh: blocks B. subtilis Sfp PPTase activity | 310,000 compounds, 3.5% hits | Potency, µM, for inactives: largest response in the series, negative = inhibition, hits mostly inhibitors | Biochemical Sfp PPTase activity, qHTS | Q9F4F7 | AID 1490;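 also: the enzyme is Sfp with the accession as filed and its product quenches rhodamine fluorescence; 0% = enzyme reaction without inhibitor and -100% = no enzyme wells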
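With Hepes-Na pH 7.6 buffer containing 10 mM MgCl2, Sfp (15 nM) modified BHQ-2-YbbR (12.5 uM) using rhodamine-CoA (5 uM). Two reads 30 minutes apart at 525/598 nm yielded each well's rate.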
BAZ2B block: BAZ2B (human) inhibition | AlphaScreen BAZ2B-H3K14Ac peptide displacement | Potency, µM (series often up to 114 µM), for inactives: at the highest dose activity change, negative = inhibition, actives largely listed as inhibitors | Q9UIF8 | 360,000 compounds, 4.4% hits; also: % is scaled to controls: 0 for no effect and ±100 for the full control effect; nearly all actives have a fitted effect of over 60% in size
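Inhibition is scored as reduced AlphaScreen emission. The BAZ2B/b-H3(5-23)K14Ac complex (50 nM each) in PBS pH 7.4, 0.01% Tween-20 meets compound (up to 110 uM) for 30 min at RT before bead addition.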
Starred values were filed as active, the others as inactive; ? = inconclusive; . = not tested or not shown; ! = not active in a repeat; [ ] = remark or other dose. Calls follow the shape of the dose curve; as a rule, active = well fitted curve in the direction sought with a large enough effect; inconclusive = small, poorly fitted or top-dose-only effect, or another doubt; inactive = no such curve, though single readings can be large; an effect the other way counts as inactive or inconclusive. Potency is read from the fitted curve at half-maximal effect.

SMILES | JMJD2A Tudor | PLK1 PBD inh | G9a inh | HP1b binding inh | Sfp PPTase inh | BAZ2B block
COCc1nnc(NC(=O)C2CC(=O)N(C3CCCC3)C2)s1 (stereo unspecified) | -6.2% | ? | 28.2µM* | -10.3% | ? | -0.5%
COc1ccc(-n2c(C)c([N+](=O)[O-])c3ccc(O)c(CN(C)C)c32)cc1 | -31.2% | -1.9% | ? | -8.9% | 5.9% | -32.1%
CCNc1nc(NCC)nc(C(=O)OCCO)n1 | 35.5µM* | -5.9% | 39.8µM* | 41.8% | 19.8% | 25.1µM*
CC12CCC(C(=O)NCc3ccc4c(c3)OCO4)(CC1=O)C2(C)C (stereo unspecified) | 18.5%[11.4 µM] | ? | 10.0%[59 µM] | -3.5% | 11.2% | 5.6%
Cc1c(Br)cc(F)c([S+](=O)([O-])N2CCN([S+](=O)([O-])c3ccc4c(c3)OCCO4)CC2)c1F | -25.3% | . | . | . | . | .
COc1cc(NC(=O)c2cnc3c(-c4ccc(F)cc4)c(C)nn3c2C)cc(OC)c1 | -18.7% | . | 6.7%[59 µM] | 31.3% | . | -4.2%
CSc1ccc2c(c1)C(N1CCN(C)CC1)Cc1ccccc1S2 (stereo unspecified) | 63.1µM* | -20.3% | 17.8µM*! | -32.8% | -20.5% | ?
CCn1c(SCC(=O)Nc2cccc(NC(C)=O)c2)nnc1-c1ccco1 | -11.6% | -6.7% | 11.1% | 15.3% | 0.3% | 4.7%
C=CCNc1nc(-c2cccs2)c(CC(=O)O)s1 | 4.2% | ? | -4.5%[12.7 µM] | -8.1% | -8.1% | ?
CCS(=O)(=O)Nc1ccc(Cc2ccc(NS(=O)(=O)CC)cc2)cc1 | -7.1% | -14.0% | 50.1µM* | 18.9% | -30.0% | 7.0%
O=[N+]([O-])c1cccc(-c2csc(Nc3ccccc3)n2)c1 | ? | -19.9% | 39.8µM* | -24.5% | -13.6% | ?
O=C(Cc1ccccc1)NNC(=S)NC(=O)c1cccnc1 | 25.1µM* | 0.7% | 10µM* | 17.5% | ? | 5.1%
COc1ccc(/C=C2\Sc3ccc(C(=O)N4CCOCC4)cc3N(C)C2=O)cc1 | 56.2µM* | -7.6% | -23.0% | -5.4% | 3.6% | -31.9%
COc1ccc(OC)c(CCNC(=O)c2cc3cccc4c3n2CCS4)c1 | ? | . | ? | 29.7% | . | ?
O=c1[nH]c(N/N=C/c2cc3c(cc2[N+](=O)[O-])OCO3)nc2ccccc12 | -7.1% | 2.0% | 17.8µM* | 48.2% | ? | -36.0%
COCCCN(C(=S)Nc1cc(C)cc(C)c1)C(C)c1ccncc1 (stereo unspecified) | -17.6% | -22.2% | 5.8%[59 µM] | 19.2% | 0.9% | -3.2%
Cc1ccc(/C=N/n2c(COc3ccccc3)n[nH]c2=S)cc1 | ? | 21.2µM* | 8.91µM* | 7.2% | ? | -12.3%
O=C(Nc1cc(S(=O)(=O)N2CCOCC2)ccc1O)c1ccco1 | -3.2% | 29.9µM* | 41.7%[0.501 µM] | -21.6% | 56.2µM* | -26.8%
Cc1ccc(C(C[N+](=O)[O-])Sc2ccc(N)cc2)cc1 (stereo unspecified) | -26.3% | 6.7µM* | 39.8µM* | -0.7% | 5.62µM* | ?
Cn1c(C(=O)N2CCCC(C(=O)NCc3ccc4c(c3)OCO4)C2)cc2sccc21 (stereo unspecified) | -13.4% | -4.8% | 50.1µM* | 10.4% | 4.1% | ?
CCCc1ccc(C#N)c(SC2CC(=O)N(c3ccc(OC)cc3)C2=O)n1 (stereo unspecified) | -15.8% | -5.3% | ? | 18.0% | 5.4% | -11.6%
COc1ccc(Cn2c(O)cc(=O)[nH]c2=O)cc1 | -24.9% | ? | 10µM* | 46.3% | 44.7µM* | -6.4%
O=C(Cc1ccccc1)Nc1ccc(S(=O)(=O)N2CCCC2)cc1 | -2.1% | -7.9% | -37.8% | 1.7% | -3.5% | -5.9%
CCN(CC)CCCC(C)Nc1nc(C)cc(Nc2ccc3nc(C)cc(N)c3c2)n1 (stereo unspecified) | . | . | . | . | -0.3% | .
COc1ccc(CCC(=O)NCCc2csc(-c3cccc(F)c3)n2)cc1 | -8.9% | . | 9.3%[59 µM] | 16.0%[57 µM] | . | -0.3%
SMILES | JMJD2A Tudor | PLK1 PBD inh | G9a inh | HP1b binding inh | Sfp PPTase inh | BAZ2B block
Cc1ccc(S(=O)(=O)N2CCN(CC3CC4C=CC3C4)CC2)cc1 (stereo unspecified) | 0.794µM* | -8.2% | 7.94µM* | 28.2µM* | ? | 17.8µM*
CN(c1ccc(O)cc1)c1nc(-c2cccs2)cs1 | ? | -11.6% | -8.7% | ? | -1.7% | -22.5%
O=CNC1CCCc2c1[nH]c1ccc(Cl)cc21 (stereo unspecified) | 56.2µM* | -3.7% | 7.94µM* | -12.8% | 9.2% | ?
CCN(CC)C(=O)c1ccc(S(=O)(=O)NCc2cccnc2)cc1 | -15.7% | 1.8% | 79.4µM* | 13.0% | -5.8% | -0.8%
CC1CCN(CCCNC(=O)C2CCC(CNS(=O)(=O)c3ccccc3)CC2)CC1 (stereo unspecified) | 16.7% | 7.6% | . | 36.8% | 14.4% | 1.8%
CN(NC(=O)C(=O)NCc1ccco1)C(=O)Nc1ccc(Cl)cc1 | . | 3.9% | . | . | . | .
O=C(CC1Nc2ccccc2NC1=O)NCCCN1CCCCCC1 (stereo unspecified) | 31.6µM* | -8.1% | -15.3%[59 µM] | 13.5% | 2.5% | -28.6%
CCOC(=O)c1sc2nc3c(cc2c1N)COC(C)(CC)C3 (stereo unspecified) | 17.9% | -5.0% | 68.1%[12.7 µM] | 92.7% | 2.8% | 16.8%
CN(N=O)C(=O)N[C@H]1[C@@H](O)[C@H](O)[C@H](CO)O[C@@H]1O | . | . | 11.2%[21.5 µM] | . | 21.7% | .
O=C1C(=O)c2ccccc2C(O)=C1c1cccc([N+](=O)[O-])c1 | -27.8% | 26.7µM* | 56.2µM* | ? | 16.3% | ?
COCC(=O)N1CCC2(CC1)CN(c1cccc(-c3ccccc3)c1)C2 | . | . | 6.5%[12.7 µM] | . | 8.0% | .
